The results in this text go back to PubChem BioAssay AID1745848 (National Center for Advancing Translational Sciences (NCATS), 2022).

Among all 2,100 compounds or so, about 940 (45%) were called active. About 48% were inconclusive and are not listed. The set was probably picked from earlier hits. Some of the results follow. A number with no mark means an inactive call. Calls follow the shape of the dose curve; as a rule, active = well fitted inhibition curve with a large enough effect; inconclusive = small, poorly fitted or top-dose-only effect; inactive = no such curve, though single readings can be large or run the other way.
Potency is read from the fitted curve at half-maximal effect.

The nature of this assay: Confirmatory qHTS for Inhibitors of ATXN expression. Also: nearly all actives have a fitted effect of over 65% in size.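 As to activity change, negative = inhibition: 0% = DMSO vehicle wells and -100% = medium-only wells without cells.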 Particulars: ATXN2-luciferase reporter cells, luminescence, 24 h; series mostly up to 57.5 µM; activity change, negative = inhibition: at the top concentration. From the text: PI: Daniel Scoles Ph.D. University of Utah School of Medicine, Salt Lake City, Utah MLPCN Grant: NS073009 Spinocerebellar ataxia type 2 (SCA2) is a multisystem neurodegenerative disease caused by a dominantly acting mutation leading to expansion of a polyQ domain in the ataxin-2 protein (ATXN2). SCA2 patients develop progressive ataxia and later lose function in other neuronal systems. Prominent parkinsonian signs develop in some patients. Like many neurodegenerative disorders, no symptomatic or disease-modifying treatments are known. The primary objective of the proposed research is to identify compounds inhibiting ATXN2 expression and to test them for efficacy in SCA2 mouse models. We have developed a cell-based assay paired with an in vivo mouse model using identical luciferase expression constructs. This approach takes advantage of an ATXN2-luciferase transgene, with the luciferase gene flanked by the upstream and downstream portions of the ATXN2 gene. Here we describe a 5-7 dose quantitative high thoroughput screen (qHTS) for compounds lowering ATXN2 expression. We screened the NIH Molecular Libraries Small Molecule Repository (MLSMR) and NCGC's mechanistically annotated (MIPE) and drug repurposing (NPC) collections of compounds for lowering expression of an ATXN2-luciferase reporter in HEK-293 cells. The assay is a multiplexed cell viability assay to ensure target reduction in the absence of cytotoxicity. Secondary qHTS assays included a CMV-luciferase reporter expressed in HEK-293 cells as well as a biochemical assay using recombinant luciferase to detect inhibitors of the reporter enzyme. Compounds that inhibit ATXN2 expression but is not cytotoxic were selected for confirmatory and secondary screens.
PROTOCOL TABLE (as described by Inglese J, Shamu CE and Guy RK. 2007) SEQUENCE No. (e.g., 1, 2, 3, etc.); PARAMETER (e.g., Cells, Incubation, Reagent, etc.); VALUE; DESCRIPTION. 1; Cells; 4 uL; white, solid bottom, 1536-well Greiner assay plate. 2; Incubation; 2 hr; 37 degree C in 5% humidified CO2. 3; Compounds; 23 nL; Kalypsis pintool (Wako USA) equipped with a 1536-well pin head. 4; Incubation; 24 hr; 37 degree C in 5% humidified CO2. 5; Reagent; 1 uL; Gly-Phe-7-Amino-4-trifluoromethylcoumarin. 6; Incubation; 30 min; 37 degree C in 5% humidified CO2. 7; Detection; Fluorescence; ViewLux plate reader (PerkinElmer). 8; Reagent; 3 uL; SteadyGlo luciferase solution (Promega). 9; Incubation; 5 min; room temperature. 10; Detection; Luminescence; ViewLux plate reader (PerkinElmer). NOTES (numbers refer to Sequence numbers above) 1. […] expressing ATXN2-luciferase reporter were suspended in phenol-red free DMEM and dispensed in assay plates using a Multidrop Combi dispenser (Thermo Fisher Scientific). Wells containing medium only were plated on each plate, and values were used to normalize (100% inhibition) in the luciferase and CellTiter-Fluor assays. 2. Assay plates were incubated. Evaporation was prevented by covering assay plates with metal lids containing holes to allow gas diffusion. 3. Compounds were added in a dose response manner with the final concentrations of 57, 11.4, 2.28, 0.46, 0.091, 0.018, 0.0037 uM. Vehicle-only plates, with DMSO being pin-transferred to columns 5-48, were inserted uniformly at the beginning and the end of each library to monitor and record any shifts in assay performance. 5. 125 uM Gly-Phe-7-Amino-4-trifluoromethylcoumarin (MP Biomedicals) working concentration was used at a final concentration of 25 uM. 7. To assess cell viability; the assay plates were read using the ViewLux high-throughput CCD imager (PerkinElmer), wherein single end-point fluorescence measurement was acquired (excitation 405/10; emission 540/25 nm). 8. Detection reagent SteadyGlo Luciferase (Promega) was added to the assay plate. 10. Luminescence is then measured on the ViewLux imager equipped with a clear emission filter using a 2 sec exposure. […]
Consider `CC1CC(C)CC(C)C(O)C(C#N)=CC=CCC(C2CCCC2C(=O)O)OC(=O)CC(O)C(C)C1` (centres undefined), for which the Potency was 501 nM (active). As to `CCCCN=C[C@]12CCC(O)CC1(O)CCC1[C@@H]2CC[C@]2(C)[C@H](C3C=CC(=O)O3)CCC12O` (some centres undefined), the Potency is 631 nM (active). Consider `C[C@@H]1C[C@@H]([C@H](O)CC2CC(=O)NC(=O)C2)C(=O)[C@@H](C)C1`, for which the Potency was 1260 nM (active).

Turning to `Cc1cccc(C)c1-n1nnnc1C(c1cc2ccccc2o1)N1CCC(n2c(=O)[nH]c3ccccc32)CC1` (centres undefined), the Potency is 3160 nM (active). On the same count and under the same terms, the result for `NC(Cc1ccc(Cl)cc1)c1csc(Nc2ccccn2)n1` (centres undefined) reads 22400 nM (active). As to `COc1ccc(N=Cc2c(O)n(-c3ccc(C)cc3)c(=O)[nH]c2=O)cc1`, the “activity change, negative = inhibition” value is -15.9%. Consider `COc1cccc(C(c2nnnn2-c2ccc3c(c2)OCCO3)N2CCC(n3c(=O)[nH]c4ccccc43)CC2)c1OC` (centres undefined), for which the Potency was 3550 nM (active). Consider `O=c1[nH]c2ccccc2n1C1CCN(C(c2cc3ccccc3o2)c2nnnn2-c2ccc3c(c2)OCCO3)CC1` (centres undefined), for which the Potency is 3160 nM (active). For the molecule `C[C@H]1CCC[C@@H](O)CCC/C=C/c2cc(O)cc(O)c2C(=O)O1`, the Potency is 1410 nM (active). Consider `COC1C(O)C(C)OC(OC2C(Oc3cccc4c(O)c5c(=O)oc6ccc(C)c7c(=O)oc(c34)c5c67)OC(C)C(O)C2O)C1O` (centres undefined), for which the activity change, negative = inhibition is -5.87% [at 11.5 µM]. Consider `CCCCc1ccc2[nH]cc(CCN)c2c1`, for which the Potency was 3160 nM (active). As for `CNC(=O)Nc1ccc(C(=O)N/N=C\C23CC[C@@H](O)CC2(O)CC[C@@H]2[C@@H]3CCC3(C)C(C4=CC(=O)OC4)CCC23O)cc1` (some centres undefined), the Potency was 25100 nM (active). Still for that read-out and setting: the result for `CN1C(=O)NC(=O)/C(=C\C=C\c2ccccc2[N+](=O)[O-])C1=O` reads 11200 nM (active); that for `COc1ccc(O)c2c(=O)c3c(OC)cc4c(c3oc12)C1C=COC1O4` (centres undefined), 2000 nM (active); that for `COc1cc2c(cc1OC)-c1c3c(cc4c1[C@@H](C2)N(C)CC4)OCO3`, 1120 nM (active).

For the molecule `C[C@]12CC[C@H](O)C[C@H]1CC[C@@H]1[C@@H]2CC[C@]2(C)[C@@H](C3=CC(=O)OC3)CC[C@]12O`, the Potency was 282 nM (active). Consider `C1=NCCc2c1[nH]c1ccccc21`, for which the Potency was 3160 nM (active). The same measure, in the same setting: the result for `C[C@H]1[C@@H](OS(=O)(=O)O)C[C@@H]2C[C@H]([C@@H](O)c3cc(=O)[nH]c(=O)[nH]3)NC3=NC[C@H]1N32` reads 7940 nM (active). Turning to `C[C@H]1C[C@@H](C)C(=O)[C@@H]([C@H](O)CC2CC(=O)NC(=O)C2)C1`, the Potency was 178 nM (active).

For the molecule `C[C@H]1CCC[C@H](O)CCCCCc2cc(O)cc(O)c2C(=O)O1`, the Potency was 3160 nM (active). With `COc1ccc(CCNCc2ccc(F)cc2)cc1OC`, the activity change, negative = inhibition is -6.67% [at 11.5 µM]. As for `O=C1NC(=O)N(CCc2ccc(F)cc2)C(=O)/C1=C/C=C/c1ccccc1`, the Potency was 7940 nM (active). For the molecule `CC12CCC(O)CC1CCC1C2CCC2(C)C(C3=CC(=O)OC3)CCC12O` (centres undefined), the Potency is 398 nM (active). As to `CC(=O)OC1(C)CC(C)C(=O)C(C(O)CC2CC(=O)NC(=O)C2)C1` (centres undefined), the Potency was 10 nM (active). For `NC(=O)c1c(Br)n(C2OC(CO)C(O)C2O)c2ncnc(N)c12` (centres undefined), the Potency was 1580 nM (active).

In the case of `CC(=O)O[C@H]1[C@H]2O[C@]23[C@@H]2CC[C@]4(O)C[C@@H](O)CC[C@]4(C)C2CC[C@]3(C)[C@H]1c1ccc(=O)oc1` (some centres undefined), the Potency is 39.8 nM (active). Consider `O=C1NC2C(=CC(O)C(O)C2O)c2cc3c(cc21)OCO3` (centres undefined), for which the Potency is 199 nM (active). `CC12CCC3C(CCC4(O)CC(O)CCC34C=NO)C1(O)CCC2C1=COC(=O)C1` (centres undefined): the Potency was 282 nM (active). In the case of `COc1cc2nc(CN3CC=C(c4ccccc4)CC3)[nH]c(=O)c2cc1OC`, the Potency was 282 nM (active). Same read-out and setting: the result for `CN1C2CCC1/C(=C/c1ccccn1)C(=O)/C2=C\c1ccccn1` reads 398 nM (active).

Turning to `COC(=O)C(O)(c1ccc(NC(=S)NC(=O)c2ccc(Cl)cc2Cl)c(C)c1)C(F)(F)F` (centres undefined), the activity change, negative = inhibition was -8.26% [at 11.5 µM]. Turning to `O=C(Nc1ccc(OC(=O)N2CCCCC2)cc1)N1CCOCC1`, the Potency is 4470 nM (active). As for `C[C@]12CCC3C(CCC4=CC(O)CC[C@@]43/C=N/O)C1(O)CCC2C1=CC(=O)OC1` (some centres undefined), the Potency was 355 nM (active). For the molecule `O=C(CSC1c2ccccc2-c2ccccc21)N/N=C/c1ccccc1O`, the Potency is 3160 nM (active).
